Test results from PubChem BioAssay (EPA / NIEHS).
Results filed as inconclusive are left out. The source made the active and inactive calls. Rule for the calls, unless noted: active = hit-call score of the fitted dose curve at least 0.9, where 1 is the maximum; inconclusive = response in the unintended direction; inactive = score below 0.9.

What was measured:
[1] = read-out: Cytochrome P450 2B6 (Homo sapiens) (UniProt P20813); experiment: CLD_CYP2B6_48hr: CellzDirect (CLD) Gene Expression Assay for xenobiotic metabolism (CYP2B6) at 48 hours (AID 2283699);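 note: actives raise transcript level above DMSO so potency reflects induction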
Procedure, shortened: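 Primary human hepatocytes dosed daily for two days over multiple concentrations, 0.2% DMSO vehicle; CYP2B6 mRNA quantified at 48 h by qNPA chemiluminescence. Induction fitted as gain of signal versus DMSO; cytotoxicity annotated by morphology.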

[2] = read-out: xenobiotic metabolism (CYP1A2), CYP1A2 (gene 1544); experiment: CLD_CYP1A2_48hr: CellzDirect (CLD) Gene Expression Assay for xenobiotic metabolism (CYP1A2) at 48 hours (AID 2283703)
Procedure, shortened: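 Primary human hepatocytes from two donor preparations were dosed daily for two days at multiple concentrations in 0.2% DMSO vehicle. CYP1A2 mRNA was measured at 48 hours by chemiluminescent quantitative nuclease protection assay, with gain of signal fitted versus DMSO and cytotoxicity annotated from morphology.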

[3] = read-out: xenobiotic metabolism (CYP1A1), CYP1A1 (gene 1543); experiment: CLD_CYP1A1_48hr: CellzDirect (CLD) Gene Expression Assay for xenobiotic metabolism (CYP1A1) at 48 hours (AID 2283705)
Procedure, shortened: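 Primary human hepatocytes from two donors dosed daily for two days at multiple concentrations, 0.2% DMSO vehicle; CYP1A1 mRNA induction at 48 h by qNPA chemiluminescence. Cytotoxicity noted by phase-contrast morphology.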

[4] = read-out: organic anion transporter (SLCO1B1), SLCO1B1 (gene 10599); experiment: CLD_SLCO1B1_48hr: CellzDirect (CLD) Gene Expression Assay for organic anion transporter (SLCO1B1) at 48 hours (AID 2283707)
Procedure, shortened: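 Primary human hepatocytes from two donor preparations dosed daily for two days with multiple concentrations, 0.2% DMSO vehicle. SLCO1B1 mRNA at 48 h by quantitative nuclease protection assay, chemiluminescence; gain-of-signal fitted versus DMSO.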

[5] = read-out: glucuronosyltransferase (UGT1A1), UGT1A1 (gene 54658); experiment: CLD_UGT1A1_48hr: CellzDirect (CLD) Gene Expression Assay for glucuronosyltransferase (UGT1A1) at 48 hours (AID 2283709);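 note: actives increase expression relative to DMSO so potency refers to induction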
Procedure, shortened: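 Human primary hepatocytes dosed daily for two days (0.2% DMSO vehicle), harvested at 48 h. UGT1A1 mRNA induction measured by quantitative nuclease protection assay with chemiluminescence; gain of signal versus DMSO; cytotoxicity flagged from morphology.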

[6] = read-out: sulfotransferase (SULT2A), SULT2A1 (gene 6822); experiment: CLD_SULT2A_48hr: CellzDirect (CLD) Gene Expression Assay for sulfotransferase (SULT2A) at 48 hours (AID 2283710);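 note: hits raise SULT2A1 transcript above the 0.2% DMSO vehicle baseline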
Procedure, shortened: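 Primary human hepatocytes (two donor preparations) dosed daily for two days with chemicals at multiple concentrations, vehicle 0.2% DMSO; SULT2A1 mRNA induction at 48 h by quantitative nuclease protection assay, chemiluminescent read-out, fitted for gain of signal versus DMSO.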

[7] = CLD_ACTIN_48hr: CellzDirect (CLD) Gene Expression Assay for Baseline Control (Actin) at 48 hours (AID 2283702)
Procedure, shortened: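 Primary human hepatocytes (two donor preparations) dosed daily for two days with ToxCast chemicals at multiple concentrations versus 0.2% DMSO vehicle; harvested at 48 h. Actin mRNA measured as a background control by quantitative nuclease protection assay with chemiluminescence.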

[8] = read-out: Broad substrate specificity ATP-binding cassette transporter ABCG2 (Homo sapiens) (UniProt Q9UNQ0); experiment: CLD_ABCG2_48hr: CellzDirect (CLD) Gene Expression Assay for ABC Transporter (ABCG2) at 48 hours (AID 2283704);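 for AC50: potency for induction of ABCG2 mRNA above the DMSO baseline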
Procedure, shortened: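 Primary human hepatocytes from two donors, dosed daily for 2 days, 0.2% DMSO vehicle, several concentrations. ABCG2 mRNA at 48 h by qNPA chemiluminescence, gain fitted versus DMSO; cytotoxicity flagged by morphology.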

[9] = STM_H9_CystineISnorm_perc: Stemina devTOX quickPredict H9 human embryonic stem cell (hESC)-based Assay for Cystine (CYSS) Metabolite Biomarker, Normalized (AID 2283713; active = hit-call score of the fitted dose curve at least 0.9, where 1 is the maximum; inactive = score below 0.9)
Procedure, shortened: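 H9 hESC, pluripotent; compound 72h, re-dosed q24h with medium change. Last-24h medium → 40% acetonitrile deproteinization → UPLC-HRMS. CYSS area / C13-CYSS standard, then % of 0.1% DMSO median.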

[10] = STM_H9_OrnCyssISnorm_ratio: Stemina devTOX quickPredict H9 human embryonic stem cell (hESC)-based Assay for Ornithine (ORN):Cystine (CYSS) Ratio (AID 2283714)
Procedure, shortened: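 Undifferentiated H9 hESCs exposed 72 h, media and compound replaced every 24 h; final 24-h conditioned media deproteinized and analysed by UPLC-HRMS against C13 spike-ins. Value is the internal-standard-normalized ORN/CYSS ratio versus 0.1% DMSO.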

[11] = CEETOX_H295R_MTT_cell_viability: Viability Assessment in the CeeTox HT-H295R MTT Assay (AID 2283718; active = hit-call score of the fitted dose curve at least 0.9, where 1 is the maximum; inactive = score below 0.9)
Procedure, shortened: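 Human H295R adrenal cells, prestimulated 48 h with 10 uM forskolin, were exposed 48 h to chemicals in 0.1% DMSO. Viability was measured in the same wells by MTT (0.5 mg/ml, 4 h, 37 C), absorbance 570/650 nm, as percent of controls.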

[12] = read-out: Cytochrome P450 2C19 (Homo sapiens) (UniProt P33261); experiment: CLD_CYP2C19_48hr: CellzDirect (CLD) Gene Expression Assay for xenobiotic metabolism (CYP2C19) at 48 hours (AID 2283700);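 note: fitted upward so actives raise CYP2C19 mRNA above the 0.2% DMSO vehicle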
Procedure, shortened: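 Primary human hepatocytes (two donor preparations) dosed daily for two days, harvested at 48 h; CYP2C19 mRNA induction measured by qNPA chemiluminescence. Gain-of-signal fitted relative to 0.2% DMSO vehicle as baseline.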

[13] = Tanguay_ZF_120hpf_ActivityScore_legacy: (Legacy) Oregon State University Tanguay Lab 120 Hour Post-fertilization zebrafish Assay Score for Activity (AID 2283742);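 for AC50: dechorionated Tropical 5D wild-type zebrafish embryos held singly per well; static exposure from 6 hpf until 120 hpf at 28 °C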
Procedure, shortened: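 Dechorionated Tropical 5D embryos, one per well from 6 hpf, statically exposed to 120 hpf at 28 °C in 0.64% DMSO. Mortality and malformations scored binary by brightfield microscopy; activity score combines 18 endpoints, fitted positively versus DMSO.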

[14] = tested on: Thyroperoxidase (TPO), gene 445522; experiment: CCTE_Simmons_GUA_TPO: CCTE's Guaiacol Assay for Thyroperoxidase (TPO) Inhibition, Simmons Lab (AID 2283750)
Procedure, shortened: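 Porcine thyroid microsomes (25 ug) in 200mM potassium phosphate, preincubated 30 s at 37C with compound (8 concentrations, 5 nM–87.5 uM) and 35mM guaiacol; 1mM H2O2 starts reaction. Absorbance change at 450nm over first 80 s; loss of signal versus DMSO, three replicates.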

[15] = read-out: xenobiotic metabolism (CYP2C9), CYP2C9 (gene 1559); experiment: CLD_CYP2C9_48hr: CellzDirect (CLD) Gene Expression Assay for xenobiotic metabolism (CYP1A2) at 48 hours (AID 2283701; active = hit-call score of the fitted dose curve at least 0.9, where 1 is the maximum; inactive = score below 0.9)
Procedure, shortened: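 Primary human hepatocytes (two donor preparations) dosed daily for two days with test chemicals, 0.2% DMSO vehicle; harvested at 48 h. mRNA induction quantified by qNPA chemiluminescence, fitted for gain of signal against DMSO baseline; cytotoxicity annotated from phase-contrast morphology.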

[16] = read-out: alkyl and aryl transferase (GSTA2), GSTA2 (gene 2939); experiment: CLD_GSTA2_48hr: CellzDirect (CLD) Gene Expression Assay for alkyl and aryl transferase (GSTA2) at 48 hours (AID 2283708);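 note: active means mRNA induction above DMSO vehicle baseline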
Procedure, shortened: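 Primary human hepatocytes dosed daily for two days (0.2% DMSO vehicle), harvested at 48 h. GSTA2 mRNA induction measured by quantitative nuclease protection assay with chemiluminescent imaging, fitted for gain of signal relative to DMSO.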

Measured: AC50

Sequence of Cytochrome P450 2C19 (Homo sapiens) (P33261 whole entry, looked up): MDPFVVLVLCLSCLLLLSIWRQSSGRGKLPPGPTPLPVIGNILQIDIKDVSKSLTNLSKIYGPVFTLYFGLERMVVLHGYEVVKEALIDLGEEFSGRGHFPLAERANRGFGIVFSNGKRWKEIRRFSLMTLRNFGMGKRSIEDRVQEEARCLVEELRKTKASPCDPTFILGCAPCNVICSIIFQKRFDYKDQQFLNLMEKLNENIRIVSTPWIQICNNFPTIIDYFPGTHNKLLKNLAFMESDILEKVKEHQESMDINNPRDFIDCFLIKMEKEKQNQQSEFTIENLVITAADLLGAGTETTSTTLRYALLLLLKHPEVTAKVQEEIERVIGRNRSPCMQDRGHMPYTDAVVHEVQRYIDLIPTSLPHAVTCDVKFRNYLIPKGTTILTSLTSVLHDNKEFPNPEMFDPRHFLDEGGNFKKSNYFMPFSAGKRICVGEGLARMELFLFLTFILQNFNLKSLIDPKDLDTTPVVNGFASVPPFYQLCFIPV
Sequence of Broad substrate specificity ATP-binding cassette transporter ABCG2 (Homo sapiens) (Q9UNQ0 whole entry, looked up): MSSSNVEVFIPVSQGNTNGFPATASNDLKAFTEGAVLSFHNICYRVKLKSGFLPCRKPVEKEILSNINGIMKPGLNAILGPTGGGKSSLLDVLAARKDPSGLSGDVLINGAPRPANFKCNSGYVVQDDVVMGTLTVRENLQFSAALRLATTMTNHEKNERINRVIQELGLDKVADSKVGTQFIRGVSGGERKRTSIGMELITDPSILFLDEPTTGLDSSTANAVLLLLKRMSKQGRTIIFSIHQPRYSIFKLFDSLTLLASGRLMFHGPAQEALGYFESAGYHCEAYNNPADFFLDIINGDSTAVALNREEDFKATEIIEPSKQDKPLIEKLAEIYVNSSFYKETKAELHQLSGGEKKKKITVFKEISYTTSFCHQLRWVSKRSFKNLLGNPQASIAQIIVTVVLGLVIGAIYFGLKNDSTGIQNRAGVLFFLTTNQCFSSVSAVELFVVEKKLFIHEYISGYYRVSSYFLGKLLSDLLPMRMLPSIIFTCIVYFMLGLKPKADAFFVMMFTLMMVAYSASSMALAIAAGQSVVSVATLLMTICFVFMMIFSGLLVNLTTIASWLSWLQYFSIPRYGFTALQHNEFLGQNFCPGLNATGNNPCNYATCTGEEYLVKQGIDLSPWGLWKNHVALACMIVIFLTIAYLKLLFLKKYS

CCCCSP(=O)(SCCCC)SCCCC
inactive: [4]
active: [1] 4.3 µM | [2] 3.04 µM | [3] 4.08 µM | [5] 20 µM | [6] 33.4 µM

COc1ccc(C(=CC(=O)N2CCOCC2)c2ccc(Cl)cc2)cc1OC
active: [1] 3.59 µM | [8] 32 µM
inactive: [7] | [6] | [9] | [10] | [11]

CCCCOC(=O)[C@@H](C)Oc1ccc(Oc2ccc(C#N)cc2F)cc1
inactive: [1] | [12] | [7] | [2] | [6] | [13]
active: [9] 77.7 µM | [10] 84.8 µM

COP(=O)(NC(C)=O)SC (stereo not given)
inactive: [1] | [12] | [2] | [3] | [4] | [6] | [11] | [13] | [14]

COc1cccc(C(=O)NN(C(=O)c2cc(C)cc(C)c2)C(C)(C)C)c1C
inactive: [1] | [12] | [4] | [6] | [11]
active: [2] 20 µM

CCOP(=S)(OCC)Oc1ccc2c(C)c(Cl)c(=O)oc2c1
inactive: [12] | [5] | [6] | [9] | [10] | [11]
active: [1] 1.01 µM | [2] 0.414 µM

CCNc1nc(Cl)nc(NC(C)(C)C#N)n1
inactive: [2] | [6] | [9] | [11]
active: [1] 3.45 µM | [15] 0.0364 µM

CCOP(=O)(NC(C)C)Oc1ccc(SC)c(C)c1 (stereo not given)
active: [1] 10.7 µM | [2] 5.87 µM | [13] 33.3 µM
inactive: [12] | [3] | [6] | [11]

CNC(=O)Oc1cccc2c1OC(C)(C)O2
inactive: [12] | [7] | [2] | [11] | [13]
active: [1] 3.08 µM

CCOP(=S)(OCC)SCCSCC
active: [1] 1.68 µM | [2] 7.27 µM | [5] 4.17 µM | [9] 31.1 µM | [10] 34.3 µM
inactive: [12] | [6] | [13]

CCCCOC(=O)c1ccccc1C(=O)O
inactive: [1] | [12] | [2] | [4] | [6] | [11]

CCc1cccc(CC)c1N(COC)C(=O)CCl
inactive: [7] | [2] | [4]
active: [1] 3.01 µM | [3] 1.89 µM | [16] 32.1 µM | [13] 27.6 µM

Cc1nn(-c2cc(NS(C)(=O)=O)c(Cl)cc2Cl)c(=O)n1C(F)F
active: [1] 6.7 µM
inactive: [12] | [7] | [2] | [4] | [6] | [9]

Cc1ccn2nc(S(=O)(=O)Nc3c(F)cccc3F)nc2n1
inactive: [1] | [12] | [2] | [8] | [4] | [6] | [9] | [11] | [13]

O=C(O)c1cc(Oc2ccc(C(F)(F)F)cc2Cl)ccc1[N+](=O)[O-]
inactive: [1] | [12] | [4] | [5] | [6] | [11]

COc1cc(OC)nc(Sc2cccc(Cl)c2C(=O)O)n1
inactive: [1] | [12] | [7] | [2] | [4] | [16] | [6]

CCCOCC(=Nc1ccc(Cl)cc1C(F)(F)F)n1ccnc1
inactive: [1] | [7] | [11] | [13]
active: [2] 0.687 µM

CN1COCN(Cc2cnc(Cl)s2)C1=N[N+](=O)[O-]
inactive: [1] | [12] | [7] | [2] | [3] | [4]

CON=C(C(=O)OC)c1ccccc1CON=C(C)c1cccc(C(F)(F)F)c1
inactive: [1] | [7] | [2] | [5] | [6] | [9]

CC(=NC#N)N(C)Cc1ccc(Cl)nc1
inactive: [1] | [12] | [7] | [2] | [3] | [4] | [6]

C#CC(C)(C)NC(=O)c1cc(Cl)cc(Cl)c1
inactive: [12] | [3] | [11]
active: [1] 3.69 µM | [2] 0.348 µM | [6] 5.38 µM

COP(=O)(OC)OC(Br)C(Cl)(Cl)Br (stereo not given)
inactive: [1] | [12] | [7] | [2] | [16] | [6]

CCOP(=O)(OCC)Oc1cc(C)nc(C(C)C)n1
active: [1] 5.53 µM | [2] 11.6 µM | [6] 4.2 µM
inactive: [12] | [4] | [13]

CCCCN(CC)c1c([N+](=O)[O-])cc(C(F)(F)F)cc1[N+](=O)[O-]
active: [1] 4.17 µM | [2] 5.9 µM | [3] 20 µM
inactive: [4] | [6] | [11]

CN(C)NC(=O)CCC(=O)O
inactive: [1] | [12] | [2] | [4] | [6] | [11]

C=C(C)[C@H]1Cc2c(ccc3c2O[C@@H]2COc4cc(OC)c(OC)cc4[C@@H]2C3=O)O1
inactive: [1] | [12] | [7] | [5] | [6]
active: [9] 0.279 µM | [10] 0.333 µM | [13] 0.193 µM

CC(C1CC1)C(O)(Cn1cncn1)c1ccc(Cl)cc1 (stereo not given)
inactive: [12] | [5] | [6] | [11]
active: [1] 2.42 µM | [15] 0.0911 µM | [2] 5.01 µM | [9] 83 µM | [10] 77.4 µM | [13] 26.2 µM

CC(C)=CC1C(C(=O)OCN2C(=O)C3=C(CCCC3)C2=O)C1(C)C (stereo not given)
active: [1] 6.64 µM
inactive: [12] | [7] | [16] | [6] | [13]

CSC1=N[C@@](C)(c2ccccc2)C(=O)N1Nc1ccccc1
active: [1] 1.16 µM | [9] 30.1 µM | [10] 29.9 µM
inactive: [7] | [5]

CC(C)N(C(=O)SCC(Cl)=C(Cl)Cl)C(C)C
active: [1] 3.91 µM | [9] 12.4 µM | [10] 12.2 µM
inactive: [7] | [2] | [16] | [6]

CCOP(=S)(OCC)OC(Cl)C(Cl)(Cl)Cl (stereo not given)
active: [1] 0.0135 µM | [2] 9.25 µM
inactive: [3] | [16]

CCC(CC)Nc1c([N+](=O)[O-])cc(C)c(C)c1[N+](=O)[O-]
inactive: [7] | [3] | [4] | [5] | [6]
active: [1] 6.23 µM | [2] 9.85 µM

CCCOc1nn(C(=O)NS(=O)(=O)c2ccccc2C(=O)OC)c(=O)n1C
inactive: [1] | [12] | [7] | [2] | [4] | [13]
